# Screens (PubChem BioAssay)
# 12-LOX inh = blocks human arachidonate 12S-lipoxygenase; purified 12hLO, xylenol orange hydroperoxide absorbance; Potency, µM (series often up to 108 µM), for the others: top-dose activity change, negative = inhibition, hits mostly inhibitors; hit rate 1.1% among 580,000; note: potency is the fitted concentration of half-maximal effect
# Target sequence (P18054 whole entry, looked up): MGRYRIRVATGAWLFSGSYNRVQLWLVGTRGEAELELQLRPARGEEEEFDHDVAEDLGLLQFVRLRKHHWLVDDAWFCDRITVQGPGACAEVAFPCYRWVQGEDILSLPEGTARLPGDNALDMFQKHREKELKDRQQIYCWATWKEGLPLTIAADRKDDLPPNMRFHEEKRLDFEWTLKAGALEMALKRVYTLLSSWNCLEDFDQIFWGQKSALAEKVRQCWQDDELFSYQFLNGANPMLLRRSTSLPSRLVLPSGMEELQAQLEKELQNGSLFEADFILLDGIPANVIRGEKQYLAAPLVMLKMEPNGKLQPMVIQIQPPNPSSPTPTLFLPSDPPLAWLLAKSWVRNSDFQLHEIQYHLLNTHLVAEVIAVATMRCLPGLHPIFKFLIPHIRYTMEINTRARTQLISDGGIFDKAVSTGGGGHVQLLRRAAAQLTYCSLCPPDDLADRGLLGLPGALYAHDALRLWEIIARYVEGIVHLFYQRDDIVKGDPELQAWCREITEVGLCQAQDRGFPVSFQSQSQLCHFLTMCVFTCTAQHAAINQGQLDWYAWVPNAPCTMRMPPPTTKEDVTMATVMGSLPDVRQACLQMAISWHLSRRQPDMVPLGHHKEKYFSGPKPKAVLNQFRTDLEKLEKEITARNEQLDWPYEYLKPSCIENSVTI
#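 Purified human 12hLO at 150 nM in 25 mM Hepes, 0.01% Triton X-100, pH 7.0, preincubated 15 min at room temperature with compound. Reaction started with 40 uM arachidonic acid, 30 min at room temperature. Hydroperoxide measured by Fe-xylenol orange, 573/405 nm absorbance ratio.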
# TDP1 cell noCPT = qHTS for Inhibitors of human tyrosyl-DNA phosphodiesterase 1 (TDP1): qHTS in cells in absence of CPT; DT40 Tdp1-/- hTDP1 cells, no CPT, ATP luminescence, 48 h; Potency, µM (doses to about 46.2 µM), for the others: top-dose activity change, negative = growth inhibition, hits mostly inhibitors; hit rate 15% among 420,000; note: potency is the fitted concentration of half-maximal effect; nearly all actives have a fitted effect of over 55% in size
#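 No-CPT arm: Tdp1-/-;hTDP1 DT40 cells (400/well) plus compounds, incubated ≥48 hr at 37 °C. Readout CellTiter-Glo luminescence.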
# IL1B secr inh = inhibitors of inflammasome signaling (IL-1 beta secretion). hit rate 4.7% among 360,000. activity change, % at 57.5 µM. THP-1 LPS/ATP IL-1B secretion, AlphaLISA, 16 h; stronger effect = lower value; in the data active = activity change below about -50%; inconclusive = mostly about -30% to -49%
#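 THP-1 cells pretreated 1 hr with compounds (up to 57.5 uM final), then stimulated with LPS (250 ng/mL final) plus ATP (1.25 mM final); secreted IL-1B measured by AlphaLISA after 16 hr, decreased signal indicating inhibition.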
# TDP1 cell CPT = growth inhibition of DT40 Tdp1-/-;hTDP1 cells with camptothecin (screen for TDP1 inhibitors) | Potency, µM (top dose mostly 46.2 µM), for the others: at the top dose activity change, negative = growth inhibition, actives largely listed as inhibitors | hit rate 12% among 420,000 | chicken DT40 Tdp1-/-;hTDP1 cells + 20 nM CPT, ATP luminescence, 48 h; note: potency is the fitted concentration of half-maximal effect; nearly all actives have a fitted effect of over 55% in size
#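 Cell growth measured by CellTiter-Glo luminescence after a minimum 48 h, 37 C compound exposure with 20 nM CPT in Tdp1-knockout DT40 cells stably expressing hTDP1, seeded 400/well; qHTS titration format.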
# HT1080 IDH1KD tx = kills HT-1080 cells with IDH1 knockdown; AID 686971; Potency, µM (titrated, usually from 46.1 µM), for the others: at the highest dose activity, negative = toxicity, hits mostly cytotoxic; HT-1080 IDH1 knockdown viability, ATP luminescence, 48 h; hit rate 2% among 360,000;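 note: potency is the fitted concentration of half-maximal effect; 0% = DMSO wells and -100% = cell-free medium wells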
#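 Assay cells: HT-1080 with IDH1 knockdown, 750 per well, RPMI/5% FBS. Exposure: 48 h at 37 °C following 2 h pre-incubation. Read: CellTiter-Glo luminescence; fitted concentration-response, curve class assigned.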
# HT1080NT lethal = kills 2HG-producing HT-1080-NT fibrosarcoma cells. AID 686970. Potency, µM (highest dose often 46.1 µM), for the others: at the highest dose activity, negative = less viability, most hits filed as cytotoxic. hit rate 1.6% among 360,000. HT-1080-NT fibrosarcoma viability, CellTiter-Glo ATP luminescence, 48 h;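 note: NT is the 2HG producing partner of a matched IDH1 knockdown line; potency is the fitted concentration of half-maximal effect; 0% = DMSO-treated cells and -100% = media-only wells without cells; nearly all actives have a fitted effect of over 55% in size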
#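 Toxicity toward the 2HG-producing NT line was scored as %Activity, normalised to DMSO and no-cell wells, from CellTiter-Glo luminescence after 48 hours' treatment.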
# Active calls of the source: *; i = inactive; ? = inconclusive; / = no result given; [ ] = dose if it differs, or a comment. This excerpt belongs to a sample that is enriched for hits. Unless noted, calls come from the whole dose curve; as a rule, active = well fitted curve in the direction sought with a large enough effect; inconclusive = small, poorly fitted or top-dose-only effect, or another doubt; inactive = no such curve, though single readings can be large; an effect the other way counts as inactive or inconclusive. Unless noted, % is set by controls: 0 for no effect and ±100 for the full control effect.
SMILES,12-LOX inh,TDP1 cell noCPT,IL1B secr inh,TDP1 cell CPT,HT1080 IDH1KD tx,HT1080NT lethal
S=C(Nc1ccccc1Cl)N(Cc1ccccc1)Cc1ccccn1,-11.7%,?,-51.6*,?,-18.2%,-10.7%
COC(=O)[C@@]1(Cc2ccc(F)cc2)[C@H]2c3cc(C(=O)N4CCCC4)n(CC4CC4)c3C[C@H]2CN1C(=O)c1ccccc1,-11.4%,?,0.0,?,?,?
Cc1cccc(CN2CCC(CNC(=O)Nc3ccccc3F)CC2)c1,1.2%,-28.9%,-11.5,-23.6%,-2.1%,-6.5%
C=CC[n+]1c(-c2ccc(Cl)cc2Cl)csc1Nc1c(C)n(C)n(-c2ccccc2)c1=O,?,3.66µM*,-80.0*,5.17µM*,14.6µM*,20.6µM*
COCCNC(=O)CSc1nc2cc3c(cc2c(=O)n1Cc1ccc(C(=O)NCCc2ccc(OC)c(OC)c2)cc1)OCO3,-25.9%,20.6µM*,/,8.2µM*,/,/
O=C(/C=C/c1ccccc1)c1ccc(Sc2ccccc2)cc1,-27.9%,/,/,/,/,/
CCCS(=O)(=O)N1CCC(n2c(C)nc3cccnc32)CC1,-4.2%,18.4µM*,/,18.4µM*,/,/
c1ccc(CN2CCC[C@H]2c2nc(-c3ccnc(N4CCOCC4)c3)no2)cc1,34.5%[176 µM],/,/,/,/,/
CCN(CC)CCSc1nc(O)c(-c2ccccc2)c(=O)n1-c1ccccc1,0.0%,2.0%,-3.6,7.4%,-0.7%,11.3%
O=C(Cn1nc(-c2nn(CC(=O)c3ccccc3)c3[n+]2CCCCC3)[n+]2c1CCCCC2)c1ccccc1,110.7%,-10.9%,-8.8,13.1%,9.1%,-4.3%
Fc1ccccc1N1CCN(c2ncnc3onc(-c4ccc(Cl)cc4)c23)CC1,-15.0%,20.6µM*,/,-25.8%,/,/
Cc1ccc(C(c2nnnn2CC2CCCO2)N2CCN(c3cccc(C)c3C)CC2)cc1 (stereo not drawn),15.0%,23.1µM*,-25.6,?,-17.9%,-15.0%
O=c1cc(-c2cc3ccccc3o2)c2cc3c(cc2o1)CCC3,-2.1%,/,/,/,/,/
CCN(CC(=O)Nc1cccc(OC)c1)C(=O)c1ccc(-c2ccccc2Cl)o1,-5.0%,/,/,/,/,/
COc1ccc2cc(C(=O)OC(C)C(N)=O)c(C)nc2c1 (stereo not drawn),31.3%,/,/,/,/,/
CCOc1ccc(NC(=O)c2oc3ccccc3c2NC(=O)c2cc3ccccc3o2)cc1,0.0%,?,/,-25.6%,/,/
COC(CNc1nc(-c2ccccn2)nc2c1c(C)nn2C)c1cccs1 (stereo not drawn),23.5%,/,/,/,/,/
O=C(O)Cn1cc2c(n1)CCCC2,20µM*,-9.7%,0.0,10.0%,20.4%,13.2%
COc1cccc(C2Cn3nnc(-c4nc(-c5cccc(C(F)(F)F)c5)no4)c3CO2)c1 (stereo not drawn),36.4%,/,/,/,/,/
CSc1ccc(CN2C(=O)C(F)(F)Oc3c(C(C)=O)cccc32)cc1,/,16.4µM*,-7.1,18.4µM*,-1.1%,-1.4%
CCOc1ccc(CC(=O)Nc2c(C(=O)Nc3ccccc3)oc3ccccc23)cc1OCC,11.6%,?,-14.0,?,-9.9%,-16.0%
COc1cc(F)ccc1-c1csc(C(O)c2ccc(F)cc2)n1 (stereo not drawn),?,?,-5.9,23.1µM*,?,-1.9%
Cc1ccccc1C(=O)Nc1ccccc1N1CCCCC1,-9.1%,16.4µM*,36.6,?,-17.5%,-15.8%
COc1ccc(NC(=O)CSc2nc3c(sc4ccccc43)c(=O)n2CCCN2CCCC2)cc1,/,?,-19.0,20.6µM*,?,?
Cc1ccc(C(=O)N2CCC3(CC2)N(c2ccccc2)C(=O)CS3(=O)=O)cc1F,10.4%,/,/,/,/,/
SMILES,12-LOX inh,TDP1 cell noCPT,IL1B secr inh,TDP1 cell CPT,HT1080 IDH1KD tx,HT1080NT lethal
CCOC(=O)N1CCN(CC(=O)Nc2ccccc2C(=O)Nc2ccccc2)CC1,4.8%,?,-3.6,?,12.6%,15.4%
COc1ccc(CNC(=O)C2=CC(c3ccc(OC)c(OC)c3)=NS(=O)(=O)N2C)cc1,-13.4%,?,-0.1,?,0.5%,-10.2%
CCOC(=O)c1c(-c2ccccc2)nc2c(C)cccn12,-3.8%,16.4µM*,10.7,14.6µM*,17.0%,7.6%
O=C1CCCCCN1C1CCN(Cc2cccc3ccccc23)CC1,22.1%[176 µM],/,/,/,/,/
COc1ccc(-c2nc(Cn3nc(C)c4c(C)onc4c3=O)c(C)o2)cc1,-6.9%,/,/,/,/,/
CN(Cc1cccc(C#N)c1)C(=O)C1CCOCC1,-2.7%,/,/,/,/,/
O=C(N/N=C/c1ccc([N+](=O)[O-])o1)c1sc2ccccc2c1Cl,-24.3%,25.9µM*,-78.0*,23.1µM*,?,-23.7%
COc1cccc(CNC(=O)c2cc(Sc3cccc(Cl)c3)nc3ccccc23)c1,-6.2%,14.6µM*,/,?,/,/
OCC1(Cc2ccc(F)cc2)CCCN(Cc2ccc(F)cc2Cl)C1 (stereo not drawn),?,25.9µM*,-2.7,-22.9%,?,?
Brc1ccc(Sc2cnc3ccccc3n2)cc1,5.2%,-21.9%,-11.5,-11.1%,5.8%,17.3%
COc1ccc(OC)c(NC(=O)CN2C(=O)NC(c3ccc(Cl)cc3)C3=C2COC3=O)c1 (stereo not drawn),9.0%,/,/,/,/,/
COc1ccccc1N1CCN(C(=O)c2sc3nc(-c4ccccc4)cn3c2C)CC1,23.0%,18.4µM*,-75.5*,16.4µM*,-13.1%[9.24 µM],-23.1%
COc1ccc(C2=NOC(Cn3nc(-c4ccccc4)cc3C(=O)NCc3cccs3)C2)cc1 (stereo not drawn),14.1%,9.2µM*,-1.4,?,-1.7%,-4.3%
COc1ccc(C2=NS(=O)(=O)N(C)C(C(=O)NC3CCCCC3)=C2)cc1,16.9%,6.51µM*,-10.7,-27.9%,-4.0%,-1.4%
CC1(C)CC(=O)C2=C(C1)Oc1ncn(CCCO)c(=N)c1C2c1ccccc1 (stereo not drawn),0.1%[57.4 µM],2.4%,-15.4,-13.3%,2.4%,-1.8%
CCOc1ccc(-c2cc(C(=O)NCCCN3CCN(CC)CC3)c3ccccc3n2)cc1,7.1%,?,-71.2*,?,?,?
CCc1cccc2c(C(=S)N3CCCC3)c[nH]c12,-9.9%,-9.5%,-6.4,-23.2%,-1.8%,1.2%
COCCN(Cc1cccs1)S(=O)(=O)c1cccc(C(=O)O)c1,-27.6%,/,/,/,/,/
CCn1c(=O)c2cc(C(=O)N3CCOCC3)sc2c2ccccc21,-2.4%,?,-20.4,-21.1%,2.4%,15.7%
N=C1/C(=C\c2ccc(Br)o2)C(=O)N=C2SC(CC(=O)N3CCCCC3)=NN12,-5.3%,7.31µM*,-9.9,6.51µM*,1.8%,4.7%
